GALR2 antag – blocks the human galanin receptor 2; O43603; AID 828; hit rate 0.39% among 140,000; inhibition, % at 4 µM; GALR2-expressing cells, antagonist mode;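 also: cells stimulated with galanin 1-16 at roughly its EC80; 0% = agonist challenge control and 100% = basal control without agonist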
MRP resist rev – MRP-mediated drug resistance reversal; AID 602; hit rate 0.04% among 85,000; H69AR cells + 2 uM doxorubicin, CellTiter-Glo, 72 h; differential viability (reversal), % at 10 µM;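 active = viability drop by adding the cancer drug above about 55%, with treated viability meeting a 40% cutoff, limit read from the data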;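 also: viability without doxorubicin minus viability with 2 µM doxorubicin for each compound; larger differential means the compound sensitizes cells more to doxorubicin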
GALR2 agonist – activates the human galanin receptor 2; O43603; GALR2-expressing cells, agonist activation read-out; activation, % (no concentration beside the values); hit rate 0.48% among 140,000; in the data active = activation above about 5%, passing the limit was not always enough;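 also: 0% = vehicle buffer wells and 100% = reference agonist at full effect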
S1P2 antag – blocks the human S1P2 receptor. cell-based S1P2 antagonist assay, inhibition at 5 uM. hit rate 0.21% among 97,000. O95136. AID 736. inhibition, % at 5 µM; in the data active = inhibition above about 45%;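 also: CRE beta-lactamase reporter cells expressing human S1P2 stimulated with S1P; 0% = agonist at EC80 alone and 100% = agonist plus reference antagonist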
Target sequence (O95136 whole entry, looked up): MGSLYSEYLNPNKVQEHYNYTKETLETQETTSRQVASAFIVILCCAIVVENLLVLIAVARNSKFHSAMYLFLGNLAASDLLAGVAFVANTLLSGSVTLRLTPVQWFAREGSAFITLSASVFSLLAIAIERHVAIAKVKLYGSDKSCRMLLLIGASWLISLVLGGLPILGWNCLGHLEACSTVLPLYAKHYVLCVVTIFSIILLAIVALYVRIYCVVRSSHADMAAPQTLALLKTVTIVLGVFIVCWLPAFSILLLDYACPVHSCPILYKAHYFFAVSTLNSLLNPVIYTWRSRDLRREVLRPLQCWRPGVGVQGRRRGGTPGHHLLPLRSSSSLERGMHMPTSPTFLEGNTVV
S1P2 agonist – S1P2 (human) receptor agonism; activation, % at 4.5 µM; AID 729; O95136; S1P2-expressing cell line, agonist reporter read-out; hit rate 0.46% among 97,000; in the data active = activation above about 16%;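 also: 0% = vehicle low control and 100% = maximal reference agonist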
MRP-1 activ – activates MRP-1; H69AR cells + doxorubicin, viability rescue, CellTiter-Glo; viability increase, % at 10 µM; hit rate 0.61% among 140,000; AID 799;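 active = viability gain under doxorubicin at or above a set limit, the compound median plus 3 SD, cut at about 4.7% in these data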;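 also: MRP-1 overexpressing cells given doxorubicin 25 µM after compound pretreatment; 18-22 h compound pretreatment then 72 h with doxorubicin before readout; 0% = doxorubicin-only wells and 100% = vehicle-treated cells without doxorubicin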
GALR2 ant conf – GALR2 (human) antagonism confirmed; shares compounds with GALR2 antag; GALR2-expressing cells, antagonist mode, inhibition; inhibition, % at 4 µM; hit rate 60% among 480;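 also: cells stimulated with galanin at about its EC80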
BLA inh counter – inhibits beta-lactamase reporter in GALR2 antagonist counterscreen. shares compounds with GALR2 antag. CHO NFAT-BLA reporter, beta-lactamase FRET, thapsigargin-stimulated. inhibition, % at 4.2 µM. hit rate 36% among 480;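 active = inhibition above the mean inhibition across tested compounds plus 3 SD, cut at about 27% in these data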;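 also: 0% = 500 nM thapsigargin stimulated wells and 100% = unstimulated BSA only wells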
Starred values were filed as active, the others as inactive; · = no result given. An excerpt weighted towards active compounds, which were near 1.8% of everything screened. Rule as the data show it, unless noted: active = inhibition above about 27%; inactive = the rest.

SMILES | GALR2 antag | MRP resist rev | GALR2 agonist | S1P2 antag | S1P2 agonist | MRP-1 activ | GALR2 ant conf | BLA inh counter
O=C1C=CC(O)(c2cc(=O)c3c(O)cc(O)cc3o2)C=C1 | 90* | · | -2 | · | · | -4 | 83* | 39*
CCOC(=O)CCCCC(=O)c1[nH]c(=O)[nH]c1CSCCO | 6 | 7 | -3 | -3 | -3 | -1 | · | ·
CC(C)CC(=O)Nc1ccc(N2CCOCC2)cc1 | -6 | -3 | -2 | -5 | -4 | -1 | · | ·
O=C(Cn1ncc(Cl)c(Cl)c1=O)N1CCN(S(=O)(=O)c2ccc3ccccc3c2)CC1 | 29* | · | -1 | · | · | -6 | 56* | 2
C=CCc1c(C)nc(C)nc1N/N=C/c1ccccc1 | -1 | 15 | -1 | 2 | -3 | 0 | · | ·
CCc1ccccc1NC(=O)CN(C)C(=O)Cn1ncc(Cl)c(Cl)c1=O | 78* | · | -2 | · | · | -6 | 75* | 23
CCc1nnc(NC(=O)C=C(C)C)s1 | 28* | 4 | -4 | 6 | -2 | 0 | 9 | 11
Cc1cc2nncn2c(Cc2ccccc2)n1 | 16 | -8 | -2 | · | · | 0 | · | ·
Cc1cc(/C=N/n2cnnc2)c(C)n1-c1ccc(OCc2ccc(Cl)cc2Cl)cc1 | 29* | 4 | 0 | 74* | -6 | -6 | 45* | 22
CCCSc1cc(NCCOC(=O)CCC)c([N+](=O)[O-])c2nonc12 | -12 | · | -1 | · | · | -3 | · | ·
CCC1=Nc2cc(C(=O)NCc3ccco3)ccc2Sc2ccc(C)cc21 | 31* | · | 1 | · | · | -3 | 11 | 18
Cc1ccccc1NC(=O)/C=C/c1ccc([N+](=O)[O-])s1 | 34* | · | 1 | · | · | -7 | 60* | 62*
CCn1c2ccc(C)cc2c2nc3cc(C(=O)O)ccc3nc21 | 28* | · | -1 | · | · | -3 | 34* | 4
CCCCN(C)CCn1c(=S)[nH]c2ncccc2c1=O | 32* | 2 | -4 | -6 | -3 | 0 | 10 | -1
O=C(CC(Nc1ccc(F)cc1)C(=O)O)c1ccccc1 (stereo not given) | 2 | 10 | 0 | 1 | 2 | -1 | · | ·
Cc1ccc(C(=O)OCn2ncc(Cl)c(Cl)c2=O)cc1 | 85* | · | -2 | 80* | -5 | -6 | 94* | 71*
C(=N\Nc1nc2ccccc2[nH]1)/c1cccs1 | 29* | · | -3 | 15 | -4 | -1 | 27 | 13
CC[C@H]1OC(=O)C[C@@H](O)[C@H](C)[C@@H](O[C@@H]2O[C@H](C)C[C@H](N(C)C)[C@H]2O)[C@@H](CC=O)C[C@@H](C)C(=O)C=C[C@]2(C)O[C@H]2[C@@H]1C | · | -9 | · | · | · | · | · | ·
O=C(CSc1nncs1)N1c2ccccc2Sc2ccccc21 | 29* | 17 | -1 | · | · | -3 | 20 | 2
CSc1ncccc1C(=O)Nc1nc2c(C)cccc2s1 | 29* | · | -2 | · | · | 1 | 28* | 13
Cc1ccsc1/C=N/Nc1nc2ccccc2[nH]1 | 32* | · | -1 | · | · | -1 | 38* | 12
O=C(Nc1ccccc1)Nc1cc(OCC(F)(F)F)cc(OCC(F)(F)F)c1 | 27* | · | -2 | · | · | -6 | 19 | 12
O=C(O)C1CCCCC1C(=O)NCCc1ccc(Cl)cc1 (stereo not given) | 8 | -3 | 1 | -20 | -5 | 2 | · | ·
CSc1nnc(-c2cc3c(s2)-c2ccccc2CC3)o1 | -4 | · | 0 | 17 | -3 | -2 | · | ·
Cc1ccc(C(=O)N/C(=C/c2cccs2)C(=O)NCc2ccco2)cc1 | 27* | · | -1 | · | · | -3 | 6 | -2
SMILES | GALR2 antag | MRP resist rev | GALR2 agonist | S1P2 antag | S1P2 agonist | MRP-1 activ | GALR2 ant conf | BLA inh counter
CS(=O)(=O)N(Cc1ccc(Cl)cc1)c1ccc(C(=O)N/N=C/c2cc3ccccc3nc2Cl)cc1 | 0 | · | -2 | · | · | -2 | · | ·
CCCCn1c2c(c3ccccc31)CCc1nonc1-2 | -6 | -8 | 0 | 5 | -3 | · | · | ·
COc1ccc2[nH]c(=O)c(CN(CCCN(C)C)C(=O)Nc3ccc(F)cc3)cc2c1 | 4 | 6 | 0 | 14 | -1 | -4 | · | ·
O=C(NCc1cccnc1)/C(=C\c1ccc(-c2ccc(Br)cc2)o1)S(=O)(=O)c1ccccc1 | 37* | · | 0 | · | · | -6 | 41* | 27*
CCCCCOc1ccc(Br)cc1CSC(=N)N | 33* | · | 0 | · | · | -6 | 38* | 77*
CCc1nc(NCCCCCO)c2nnn(Cc3ccccc3F)c2n1 | -13 | -4 | -3 | -37 | 0 | -1 | · | ·
O=C(COC(=O)c1ccccc1C(=O)c1ccc(Cl)c([N+](=O)[O-])c1)NC1CCCCCC1 | 31* | · | -2 | 59* | 3 | -6 | 64* | 52*
Cc1nnc(NC(=O)NC(C)N2C(=O)C3C4C=CC(C4)C3C2=O)s1 (stereo not given) | 0 | · | -2 | -2 | -2 | -1 | · | ·
CCN(CC)CCn1c2ccccc2c2nc(C)sc21 | 6 | 10 | -3 | 4 | -4 | 0 | · | ·
O=C(OCCN1C(=O)c2cccc3c(N4CCOCC4)ccc(c23)C1=O)c1ccccc1Cl | 33* | · | -1 | · | · | -3 | 34* | 46*
O=C1CC(c2ccc(S(=O)(=O)NCc3ccncc3)cc2)CN1 (stereo not given) | 7 | 8 | -3 | 14 | 0 | 0 | · | ·
CCN(CC)S(=O)(=O)c1cccc(NC(=O)CCSc2ccc(Cl)cc2)c1 | 8 | · | -1 | · | · | 5.5* | · | ·
Cc1ccc(N=Cc2sc(O)c3ccccc23)cc1 | 28* | · | -2 | 38 | -8 | -2 | 32* | 32*
CSC1=NC2C(N1)N(C)C(=O)N2C (stereo not given) | -12 | -11 | -1 | -5 | -4 | 1 | · | ·
C=CCn1cc(/C=N/Nc2nc3ccccc3[nH]2)c2ccccc21 | 28* | · | -1 | · | · | -5 | 29* | 11
COc1ccccc1Nc1nc(-c2c(C)[nH]c3ccccc23)cs1 | 30* | · | 2 | · | · | -3 | 18 | 15
O=C(CN1CCCCC1)Nc1cccc(Cl)c1Cl | -7 | 8 | 2 | -24 | -1 | -2 | · | ·
CC(C)CN(CC(C)C)C(=O)Cc1coc2ccc3ccccc3c12 | 0 | 0 | -1 | -7 | -5 | -4 | · | ·
COc1ccc(CCNc2c(C)c(C)nc3ncnn23)cc1 | 31* | · | -1 | 69* | -9 | -4 | 39* | 9
c1ccc2nc3c(nc2c1)c1ccccc1n3CCN1CCOCC1 | -12 | 2 | 0 | -63 | 3 | 1 | · | ·
CC(NC(=O)Cn1ncc(Cl)c(Cl)c1=O)C12CC3CC(CC(C3)C1)C2 (stereo not given) | 57* | · | -1 | · | · | -5 | 72* | 74*
CC1=C(C#N)C(NC(=O)c2cccc(Cl)c2)(C(F)(F)F)C(=O)N1 (stereo not given) | -9 | · | -1 | · | · | -2 | · | ·
Cc1ccc(NC(=O)CC(O)(C(F)(F)F)C(F)(F)F)c(Br)c1 | 28* | 1 | -4 | -2 | -9 | -1 | 10 | 5
